Only some compounds are listed: those with a hit (about 18% of all), similar ones and a draw of the others.
IL-1B inflam inh = blocks inflammasome-driven IL-1 beta release; THP-1 LPS/ATP IL-1B secretion, AlphaLISA, 16 h; active compounds read low; activity change, % at 57.5 µM; actives 4.7% (n = 360,000); in the data active = activity change below about -50%; inconclusive = mostly about -30% to -49%
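THP-1 cells pretreated 1 hr with compounds (up to 57.5 uM final), then stimulated with LPS (250 ng/mL final) plus ATP (1.25 mM final); secreted IL-1B measured by AlphaLISA after 16 hr, decreased signal indicating inhibition.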
Gal4-VP16 FLuc = counter-screen for ROR gamma inhibitors: Gal4-VP16 reporter; Drosophila S2 Gal4-VP16 UAS-luciferase, luminescence, 20 h; Potency, µM (doses to about 53.6 µM), without a hit: at the highest dose activity, negative = inhibition, usual class: inhibitors; actives 3.5% (n = 310,000);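 note: Gal4-VP16 expression switched on by copper sulfate through the metallothionein promoter; potency is the fitted concentration of half-maximal effect; nearly all actives have a fitted effect of over 50% in size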
TDP1 cell noCPT = qHTS for Inhibitors of human tyrosyl-DNA phosphodiesterase 1 (TDP1): qHTS in cells in absence of CPT; Potency, µM (titrated, usually from 46.2 µM), for inactives: top-dose activity change, negative = growth inhibition, most hits filed as inhibitors; DT40 Tdp1-/- hTDP1 cells, no CPT, ATP luminescence, 48 h; actives 15% (n = 420,000); AID 686978, 2013; note: potency is the fitted concentration of half-maximal effect; nearly all actives have a fitted effect of over 55% in size
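Seeded 400 DT40-hTDP1 cells/well (vehicle DMSO, no 20 nM CPT); pinned compounds; ≥48 hr at 37 °C; CellTiter-Glo luminescence as viability measure.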
RORg inh = blocks mouse ROR gamma transcriptional activity; P51450; Drosophila S2 Gal4-RORgamma UAS-luciferase reporter, 20 h; Potency, µM (titrated, usually from 53.6 µM), without a hit: at the top dose activity change, negative = inhibition, hits mostly inhibitors; actives 5.4% (n = 310,000); AID 2551; note: potency is the fitted concentration of half-maximal effect; nearly all actives have a fitted effect of over 60% in size
Target sequence (P51450 whole entry, looked up, the tested form may be a part): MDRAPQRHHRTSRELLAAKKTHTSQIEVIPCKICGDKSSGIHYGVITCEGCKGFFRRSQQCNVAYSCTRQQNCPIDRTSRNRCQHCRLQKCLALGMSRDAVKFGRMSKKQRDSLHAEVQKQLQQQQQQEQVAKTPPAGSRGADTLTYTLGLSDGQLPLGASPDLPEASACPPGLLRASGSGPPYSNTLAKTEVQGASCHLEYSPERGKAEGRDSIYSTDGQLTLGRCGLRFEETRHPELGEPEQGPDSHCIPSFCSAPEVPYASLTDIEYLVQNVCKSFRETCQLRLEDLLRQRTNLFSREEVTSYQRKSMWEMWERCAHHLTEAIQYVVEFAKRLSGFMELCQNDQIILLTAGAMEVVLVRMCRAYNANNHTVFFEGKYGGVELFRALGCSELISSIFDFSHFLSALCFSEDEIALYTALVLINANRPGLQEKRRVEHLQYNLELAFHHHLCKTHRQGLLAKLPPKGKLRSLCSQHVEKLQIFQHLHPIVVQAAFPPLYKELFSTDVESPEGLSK
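Drosophila S2 cells stably expressing Gal4-DBD/mouse RORγ fusion under metallothionein promoter plus UAS-luciferase; compound 1 h, then 700 uM CuSO4 induction for 20 h at ambient temperature; inhibition read as reduced luminescence.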
TDP1 cell CPT = growth inhibition of DT40 Tdp1-/-;hTDP1 cells with camptothecin (screen for TDP1 inhibitors) | actives 12% (n = 420,000) | AID 686979 | chicken DT40 Tdp1-/-;hTDP1 cells + 20 nM CPT, ATP luminescence, 48 h | Potency, µM (titrated, usually from 46.2 µM), for inactives: at the highest dose activity change, negative = growth inhibition, usual class: inhibitors; note: potency is the fitted concentration of half-maximal effect; nearly all actives have a fitted effect of over 55% in size
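Cell growth measured by CellTiter-Glo luminescence after a minimum 48 h, 37 C compound exposure with 20 nM CPT in Tdp1-knockout DT40 cells stably expressing hTDP1, seeded 400/well; qHTS titration format.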
LDHA block = blocks human lactate dehydrogenase A. actives 0.15% (n = 480,000). purified LDHA, NADH/diaphorase-resazurin fluorescence; active compounds read low. AID 1347041. activity change, % (values are at about 110 or 230 µM); in the data active = activity change below about -30%; inconclusive = mostly about -25% to -30%;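 note: plate controls were DMSO wells for no effect and wells without enzyme for full effect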
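Enzyme activity of human lactate dehydrogenase 5 (2 nM; 0.06 mM NADH, 0.2 mM pyruvate, 5 min, RT) is measured via a resazurin/diaphorase fluorescence readout of residual NADH.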
An asterisk follows results filed as active; ? = inconclusive; nt = no result shown. Unless noted, calls come from the whole dose curve; as a rule, active = well fitted curve in the direction sought with a large enough effect; inconclusive = small, poorly fitted or top-dose-only effect, or another doubt; inactive = no such curve, though single readings can be large; an effect the other way counts as inactive or inconclusive. Unless noted, % is set by controls: 0 for no effect and ±100 for the full control effect.

SMILES	IL-1B inflam inh	Gal4-VP16 FLuc	TDP1 cell noCPT	RORg inh	TDP1 cell CPT	LDHA block
Cn1ncc2c(N3CCN(c4ccccc4Cl)CC3)ncnc21	nt	nt	21µM*	nt	?	-2
CCOc1ccc(/C=N/O)c(OC)c1	nt	nt	nt	nt	nt	4
Cc1cc(SCC(=O)c2cccs2)n2nc(C)c(-c3ccc(Cl)cc3)c2n1	-7	?	?	1µM*	16µM*	-2
CCOC(=O)c1ccc(NC(=O)c2nc3ccccc3nc2N2CCCCC2)cc1	nt	nt	nt	nt	nt	-5
CCC(C)NC(=O)CSc1nnc(-c2c[nH]c3ccccc23)o1 (stereo unspecified)	1	-3%	-21%	10%	-2%	4
CS(=O)(=O)Oc1ccc2c(c1)O/C(=C/c1cccnc1)C2=O	nt	nt	nt	nt	nt	9
Cc1nn(Cc2c(F)c(F)c(F)c(F)c2F)c(C)c1NC(=O)c1ccc(COc2ccc(F)cc2)o1	?	-25%	21µM*	?	16µM*	5
CCCC[C@@H]1CNC(=S)N1CCc1cccc2ccccc12	-21	4.5µM*	18µM*	1.6µM*	?	-19
Oc1cccc(/C=N/NC(=S)NCCN2CCOCC2)c1O	119	?	5.8µM*	7.1µM*	7.3µM*	8
Cc1ccc(CNC(=O)NC2CCCCC2)cc1	-23	5%	-9%	30%	-11%	-10
Cc1nn(-c2ccccc2)c(Cl)c1/C=N/NC(=O)c1ccco1	6	-2%	-23%	22%	3%	-14
CCOC(=O)CSc1nc(C(C)C)nc2sc(C)c(C)c12	0	-9%	?	-3%	1%	-5
COC(=O)c1cc(=O)n(Cc2cccs2)c(=Nc2ccc(F)cc2)s1	-4	?	21µM*	?	?	-1
COc1ccc(C[C@H]2c3cc(O)c(OC)cc3CC[N+]2(C)[O-])cc1O (stereo partly specified)	-17	3%	21µM*	10%	?	2
Cc1cnc(NC(=O)c2nn(Cc3ccccc3)c(=O)c3ccccc23)s1	nt	nt	nt	nt	nt	11
CCOC(=O)[C@]12CCCC=C1N(Cc1cccc3ccccc13)C(=O)[C@H](CC(=O)N1CCCC1)C2	-19	nt	21µM*	nt	?	-1
CCOC(=O)c1ccc(-c2ccc(N3C(c4cccc(OC)c4)=Cc4ccc(F)cc4C3CC(C)=O)cc2)cc1F (stereo unspecified)	31	nt	-17%	nt	-23%	18
Cc1cccc(N2CCN(C(=S)Nc3ccc4nc(N5CCN(C)CC5)cc(C)c4c3)CC2C)c1 (stereo unspecified)	-72*	?	21µM*	?	?	-1
O=C(NCc1ccc(Cl)cc1)c1ccc2oc(=O)n(Cc3ccccc3)c2c1	nt	nt	?	nt	21µM*	-6
CC(C)CCn1cnc2c1c(=O)n(CC(=O)N1CCCc3ccccc31)c(=O)n2Cc1ccccc1	nt	nt	nt	nt	nt	11
CN(C)CC(=O)Nc1sc2c(c1C#N)CCCCC2	nt	nt	nt	nt	nt	1
COC(=O)c1sc(NC(=O)COc2c(C)cccc2C)nc1C	34	-9%	12µM*	0%	-14%	3
Cc1ccnc(NC(=O)Cc2ccccc2Cl)c1	nt	nt	nt	nt	nt	-10
O=[N+]([O-])c1ccc(C=NN2CCCCCC2)cc1	?	nt	18µM*	nt	?	-1
O=c1cc(-c2ccccc2Cl)oc2c([N+](=O)[O-])c(O)cc(O)c12	-74*	?	26µM*	?	23µM*	-8

Compound activity as filed in PubChem BioAssay.
